# Test results from PubChem BioAssay AID588689 (Southern Research Specialized Biocontainment Screening …, 2011).
# Screen size: about 340,000 compounds; about 1,000 (0.29%) were called active. No stated cut-off is given here; in the data, inconclusive means inhibition above about 29% without an active follow-up result; inactive means below that. Only a sample is shown. Results with a measured potency or affinity are listed apart.
# Molecular target: Genome polyprotein (Dengue virus type 2 (strain 16681-PDK53)) (UniProt P29991)
# Experiment: flavivirus cap methylation enzyme inhibition – biochemical, confirmation dose response, primary screen (AID 588689)
# Details: Dengue-2 NS5 methyltransferase capping enzyme assay, at 25 µM, stronger effect = higher value
# [1] = measured here: pilot screen replicate inhibition
Compound,inhibition,inhibition [1]
CCOCCSc1n[nH]c(=O)n1CCc1ccccc1,0.65% (inactive),
COC(=O)CCCC1=CC2=CC(=O)C(C)(OC(=O)C3CCCC3)C(=O)C2=CO1 (stereo unspecified),-2.4% (inactive),
CCCCC1=CC2=CC(=O)C(C)(OC(=O)C3CCCC3)C(=O)C2=CO1 (stereo unspecified),-4.96% (inactive),
O=C(Nc1ccccc1N1CCCCC1)C1CC(=O)N(c2ccccc2F)C1 (stereo unspecified),-1.45% (inactive),
COCCNc1nc2ccccc2n2cnnc12,-9.27% (inactive),
O=[N+]([O-])c1cc(Br)c(Nc2ccccc2)c([N+](=O)[O-])c1,5.88% (inactive),
N#Cc1c2ccc([N+](=O)[O-])cc2[n+]([O-])n1-c1ccccc1,15.2% (inactive),
CCO[C@H]1OC(C(=O)N2CCN(C)CC2)=C[C@@H](c2ccc(C(F)(F)F)cc2)[C@@H]1CCCO,-3.14% (inactive),
CC1=NN(C(N)=S)C(=O)C1N=Nc1c(C)cc(C)cc1C (stereo unspecified),-2.39% (inactive),
CC1=NN(C(N)=S)C(=O)C1N=Nc1ccc(Br)cc1 (stereo unspecified),7.71% (inactive),
Cc1ccc(Sc2sc(=O)n(C)c2S(=O)(=O)c2ccc(C)cc2)cc1,-2.3% (inactive),
Cc1ccc(Sc2c(C)[nH]n(C(C)(C)C)c2=O)cc1,-4.77% (inactive),2.59%
CCOc1ccc(OCc2ccc(C(=O)N(CC)CC)cc2)cc1,-20% (inactive),
CCn1c(CSc2nccn2C)nc2cc(C(=O)O)ccc21,1.61% (inactive),
CCn1c(CSc2nnc(-c3ccncc3)n2C)nc2cc(C(=O)O)ccc21,7.11% (inactive),
O=C(CCn1c(=O)oc2ccc(Cl)cc21)NCCCN1CCOCC1,-12.3% (inactive),
CCOc1ccc2nc(SCC(=O)NC3CCCc4ccccc43)sc2c1 (stereo unspecified),-8.65% (inactive),
O=C1NC2(CCCCCC2)Cc2ccccc21,-4.23% (inactive),
Cc1cc(SCC(=O)Nc2ccccc2)n2ncc(-c3ccccc3)c2n1,-3.11% (inactive),
Cc1ccc(NC(=O)c2ccc(-n3cccn3)c([N+](=O)[O-])c2)cc1,0.68% (inactive),
O=C1c2ccccc2C(O)(c2ccccc2)N1c1ccncc1 (stereo unspecified),-5.22% (inactive),
Cc1ccc(N2C(=O)c3ccccc3C2(O)c2ccccc2)cc1 (stereo unspecified),-0.39% (inactive),
CC1CN(C(=O)c2nn(C)cc2[N+](=O)[O-])CC(C)O1 (stereo unspecified),-1.37% (inactive),

Compound,inhibition,inhibition [1]
CCCCn1c(-c2cccnc2)nc2cc3[nH]c(=O)c(C(C)C)nc3cc21,4.01% (inactive),
COc1ccccc1OCC#CCSc1ncccn1,-53.6% (inactive),
C#CCN(C[C@H]1[C@H](OC(=O)Nc2cccs2)[C@H](OC(=O)Nc2cccs2)C[C@H]2C(=O)N(c3ccccc3)C(=O)[C@@H]12)S(=O)(=O)c1ccc(C)cc1,2.32% (inactive),
COc1ccc(S(=O)(=O)/C(C#N)=C/Nc2cccc(F)c2)cc1,-2.28% (inactive),
Cc1ccc(F)c(NC(=O)CCc2ccccc2)c1,-5.56% (inactive),
Cc1ccc(NC(=O)/C(C#N)=N/Nc2ccc(C(=O)O)cc2)c(C)c1,3.18% (inactive),
Cc1ccc(C)c2[nH]c(=O)c(CCNS(=O)(=O)c3ccccc3)cc12,-0.7% (inactive),
COc1cc(/C=C2\SC(=S)N(Nc3ccccc3)C2=O)cc(OC)c1OC,-1.38% (inactive),
COc1cc(/C=C2\SC(=S)N(CCC(=O)Nc3ccccc3)C2=O)cc(OC)c1OC,0% (inactive),
Cc1ncsc1CCOC(=O)C12CC3CC(CC(C3)C1)C2,-12.1% (inactive),
CCOC(=O)c1c(C)nc(C)c(C(=O)OCC)c1-c1ccc(OC)cc1,0.8% (inactive),
O=C(NC(Cc1c[nH]c2ccccc12)C(=O)Nc1ccc(OC(F)(F)F)cc1)c1cccs1 (stereo unspecified),-0.91% (inactive),
O=C1C(=O)c2c(ccc3ccccc23)-c2ccccc21,8.87% (inactive),
O=C1C=C(O)c2cccc(O)c2C1=O,10.9% (inactive),
COc1c(CC=C(C)C)cc(C2CC(=O)c3c(O)cc(O)cc3O2)cc1CC=C(C)C (stereo unspecified),1.45% (inactive),
COc1cc(C2CC(=O)c3c(O)cc(O)cc3O2)ccc1O (stereo unspecified),-4.19% (inactive),
O=C(Nc1ccccn1)c1ccc(Cl)c(S(=O)(=O)N2CCCC2)c1,-10.4% (inactive),
O=C(CCN1CCN(CCO)CC1)Nc1cccc(Br)c1,0% (inactive),
N#Cc1cc([N+](=O)[O-])ccc1NC(=O)COC(=O)C1CC2CCCC(C1)C2=O (stereo unspecified),-2.16% (inactive),
COc1cc(/C=N/NC(N)=O)ccc1OCC(=O)Nc1ccc(C)c(C)c1,-9.1% (inactive),
CCOc1cc(/C=N\Nc2ccc([N+](=O)[O-])cc2)ccc1OCC(=O)Nc1ccc(C)c(C)c1,22% (inactive),
CCC(=O)Nc1nnc(-c2cccs2)s1,-6.55% (inactive),
COc1ccc(NS(=O)(=O)Cc2ccccc2)cc1OC,0% (inactive),

Compound,inhibition,inhibition [1]
COc1cc(/C=C2/SC(N)=NC2=O)ccc1Oc1ccc([N+](=O)[O-])cc1[N+](=O)[O-],4.51% (inactive),
COc1ccc([N+](=O)[O-])cc1NS(=O)(=O)Cc1ccccc1,-3.44% (inactive),
CCN(CC)S(=O)(=O)c1ccc(OC)c(NS(=O)(=O)Cc2ccccc2)c1,-2.33% (inactive),
CSc1ccc(S(=O)(=O)Nc2ccc3c(c2)NC(=O)CC3)cc1,0% (inactive),
CN(CC(=O)Nc1ccc(Cl)c(C(F)(F)F)c1)C(=O)c1cccc2cccnc12,2.2% (inactive),
Cc1ccc(O)c(NC(=O)Cc2ccc3ccccc3c2)c1,-11.9% (inactive),
CC(NC(=O)CCNS(=O)(=O)c1cccc2nonc12)c1ccccc1 (stereo unspecified),-6.33% (inactive),
O=Cc1cn(CCC(=O)O)nc1-c1cccc(Cl)c1,-3.9% (inactive),
Cc1ccc(-c2nn(CCC(=O)O)cc2/C=C\C(=O)c2ccc(Br)cc2)cc1,7.02% (inactive),
O=C(O)CCn1cc(/C=C2\NC(=S)N(c3ccccc3)C2=O)c(-c2ccc(Br)cc2)n1,3.12% (inactive),
O=Cc1cn(CCC(=O)O)nc1-c1cccc(Br)c1,14.3% (inactive),
O=C(O)CCn1cc(C(=O)O)c(-c2ccccc2)n1,-1.47% (inactive),
CCOC(=O)/C(C#N)=C/c1cn(CCC(=O)O)nc1-c1cccc(Cl)c1,-8.58% (inactive),
NC(=S)N/N=C/c1cn(CCC(=O)O)nc1-c1cccc(Br)c1,-15.9% (inactive),
O=C(O)CCn1cc(/C=C2/NC(=S)N(c3ccccc3)C2=O)c(-c2ccccc2)n1,2.91% (inactive),
Cc1ncc(C(O)c2ccc(N(C)C)cc2)n1Cc1ccccc1 (stereo unspecified),0% (inactive),
CC(C)C(C(=O)NC1CCCC1)N(Cc1ccco1)C(=O)CNS(=O)(=O)c1ccccc1 (stereo unspecified),-8.96% (inactive),
CCn1c(=O)n(CC)c2cc(N3CCCC3)c(NC(=O)c3ccc(OC)c(Br)c3)cc21,-2.72% (inactive),
O=c1ccc(-c2ccc(S(=O)(=O)NCc3cccc(Br)c3)s2)n[nH]1,-1.36% (inactive),
CCCCNC(=O)CN(Cc1ccco1)S(=O)(=O)c1ccc(C(C)=O)cc1,-2.95% (inactive),
O=C(O)CC1CCC(=C(Cl)Cl)C1 (stereo unspecified),4.83% (inactive),
Cc1ccc(S(=O)(=O)N(CC(=O)Nc2cccc(C(F)(F)F)c2)C(=O)N2CCN(C)CC2)cc1,-4.32% (inactive),
CCn1c(SCC(=O)NC)nnc1C(C)C,4.79% (inactive),

Compound,inhibition,inhibition [1]
Cc1ccccc1-c1c(C)oc2cc(O)ccc2c1=O,1.35% (inactive),
COCCN(C(=O)COC(=O)CCc1ccccc1)c1c(N)n(Cc2ccccc2)c(=O)[nH]c1=O,0% (inactive),
O=C(O)CCn1cc(/C=C/C(=O)c2ccc(Cl)cc2)c(-c2ccc(Br)cc2)n1,12.8% (inactive),
O=C(O)CCn1cc(/C=C\C(=O)c2ccc(Cl)cc2)c(-c2cccc(Br)c2)n1,26% (inactive),
CCOc1ccc(NC(=O)CSc2nc(C3CC3)nc3ccccc23)cc1,15.3% (inactive),
CCOC(=O)c1c(NC(=O)C(Sc2ccccc2)c2ccccc2)sc(C(N)=O)c1C (stereo unspecified),2.74% (inactive),3.33%
O=c1c2ccccc2[nH]c(=S)n1-c1cccc(S(=O)(=O)N2CCCC2)c1,-8.01% (inactive),
CCC(C)/C=C/C1=CC2=C(Cl)C(=O)C3(C)OC(=O)C(C(=O)C(C)C(C)O)C3C2=CO1 (stereo unspecified),4.35% (inactive),
CC[C@H](C)/C=C(C)/C=C/C1=CC2=CC(=O)[C@]3(C)OC(=O)[C@@H](C(C)=O)[C@@H]3C2=CO1,7.68% (inactive),
O=C(Cn1ncc2c([nH]c3ccccc32)c1=O)NCCCN1CCN(c2ccccc2)CC1,0% (inactive),
C=CCn1cc(C(=O)NCC2CCCO2)c(=O)c2cc(S(=O)(=O)N3CCCCCC3)ccc21 (stereo unspecified),-3.55% (inactive),
S=c1[nH]nc(Cc2cccs2)n1-c1ccccc1,-2.82% (inactive),
CC(C)(C)c1nnc(NC(=O)C2CCN(c3ncccn3)CC2)s1,-2.45% (inactive),
COc1cc(/C=C2/C(=O)N(c3ccc(C)c(C)c3)N=C2C)cc([N+](=O)[O-])c1O,9.88% (inactive),-3.04%
COc1cc(/C=C2/SC(=O)NC2=O)ccc1Oc1ccc([N+](=O)[O-])cc1[N+](=O)[O-],23.6% (inactive),
O=C(c1ccccc1)c1ccc(Oc2ccc([N+](=O)[O-])cc2[N+](=O)[O-])cc1,-2.33% (inactive),
CC1=NN(c2ccc([N+](=O)[O-])cc2)C(=O)/C1=C\N(C)C,-9.46% (inactive),
O=C(c1ccc(Cl)s1)N1CCc2ccccc21,-1.37% (inactive),
O=C(CCN1CCCCC1=O)NC1CCCN(Cc2ccc(Cl)cc2)C1 (stereo unspecified),-5.2% (inactive),
Cc1ccc(Oc2ccccc2/C=C2\SC(=O)N(C)C2=O)cc1,0% (inactive),5.03%
O=C1NC(=O)/C(=C/c2ccccc2Oc2ccc(Cl)cc2)S1,-4.16% (inactive),
CN1C(=O)/C(=C/c2ccccc2OCc2ccc(F)cc2)N(C)C1=S,-7.89% (inactive),
O=C1NC(=O)/C(=C\c2ccccc2Oc2ccc(F)c(F)c2)S1,24.6% (inactive),
